According to PubChem BioAssay (NCATS):
“And” between values parts separate entries of the source, which are not always exact repeats. Identical values can stand only once. Records with an inconclusive call do not appear. Entries that show only a call come without a potency. The source made the active and inactive calls. Calls follow the shape of the dose curve; as a rule, active = well fitted cell-killing curve with a large enough effect; inconclusive = small, poorly fitted or top-dose-only effect, or effect the other way; inactive = no such curve, though single readings can be large or run the other way.

test: Viability qHTS for spleen associated tyrosine kinase inhibitor (SYKi) drug resistant MV4-11 cells (AID 1963824); details: SYKi-resistant MV4-11 viability, CellTiter-Glo, 72 h; series mostly up to 45 µM; also: nearly all actives have a fitted effect of over 35% in size
Description: Department of Medicine, Hematology/Oncology
University Hospital Frankfurt, Germany.
Trials have shown promising clinical activity of the selective SYK inhibitor entospletinib in patients with high expressing HOXA9/MEIS1 acute leukemias. As the development of resistance mechanisms is a common problem in the use of targeted drugs, we performed a chemical library screen to identify drug sensitivities in SYK inhibitor resistant AML cells. […] Glucocorticoids are potent immunosuppressants which work in part by inhibiting the transcription of cytokine genes.
Described herein is a viability screen to look for activity in the SYK inhibitor drug resistant cell line against four NCATS compound libraries (MIPE 5.0, NPC, NPACT, and Kinase) totaling 11372 compounds. Active hits were reacquired for confirmation and further secondary assay testing.
SEQUENCE No. (e.g., 1, 2, 3, etc.); […] (e.g., Cells, Incubation, Reagent, etc.); VALUE; DESCRIPTION.
1; Media; 2uL; white, solid-bottom Corning assay plate.
2; Compounds; 23nL; Echo acoustic dispenser.
3; Cell; 5uL; 500 cells per well.
4: Incubation; 72hr; 37 C, 5% CO2, 95% humidity.
5; Reagent; 3uL; CellTiter-Glo reagent (Promega).
6; Incubation; 10min; room temperature.
7; Detection; Luminescence; ViewLux plate reader (PerkinElmer).
NOTES (numbers refer to Sequence numbers above
1. Quantitative high-throughput screening (qHTS) of small molecule compounds was conducted on drug resistant SYKi MV4-11 cell line.
2. Twenty-three nanoliter of small molecule compounds were added to each assay plates using the Echo acoustic dispenser (Beckman Coulter).
3. Cells were seeded into the assay plates at a final density of 500 cells in 5uL of media per well using the Multidrop Combi dispenser.
4. Plates were covered with stainless steel gasketed lids and incubated for 72 hours at standard cell culture conditions.
5. Viability was assessed by adding 3uL of CellTiter-Glo detection reagent (Promega).
6. Plates were covered with gasket lids and incubated for 10 minutes at room temperature.
7. Luminescence was measured on a ViewLux plate reader (PerkinElmer).
Potency is read from the fitted curve at half-maximal effect.

Row | Compound | Potency
1 | O=S(=O)(Nc1ccccn1)c1ccc(N=Cc2c(O)[nH]c3ccc4ncsc4c23)cc1 | 0.299 µM (active)
2 | CCn1c(-c2nonc2N)nc2c(C#CC(C)(C)O)ncc(OC[C@H]3CCCNC3)c21 | 7.42 µM (active)
3 | CCO[C@H](Cc1ccc(OCCc2ccc(OS(C)(=O)=O)cc2)cc1)C(=O)O | inactive
4 | CCCC(=O)C1CCN(c2ncnc3c2CN(C(=O)c2ccc(-c4ccccc4)cc2)CC3)CC1 | 20.6 µM (active)
5 | CC(C)OC(=O)c1cc(C(=O)OC(C)C)cc([N+](=O)[O-])c1 | inactive
6 | CC(=O)N[C@@H](Cc1c[nH]c2ccccc12)C(=O)N[C@@H](CCC(=O)O)C(=O)N[C@@H](Cc1cnc[nH]1)C(=O)N[C@@H](CC(=O)O)C(=O)Nc1ccc2c(C(F)(F)F)cc(=O)oc2c1 | inactive
7 | N#C[C@@H]1C[C@H](F)CN1C(=O)CNC1[C@H]2CN(C(=O)c3ccc(F)cc3)C[C@@H]12 (stereo not given in full) | inactive
8 | CC(O)(C#Cc1ccc2c(c1)N(c1nc(N)ncc1Cl)CC2)c1nccs1 (stereo not given) | 10.3 µM (active)
9 | O=c1c(O)c(-c2ccc(O)cc2O)oc2cc(O)cc(O)c12 | inactive
10 | CNC(=O)c1ccc2cc(C3(O)CCn4cncc43)ccc2c1 (stereo not given) | inactive
11 | OC[C@H]1OC(O)C[C@@H](O)[C@H]1O (stereo not given in full) | inactive
12 | Cc1noc(C)c1-c1ccc(-c2cc(C(N)=O)c(NC(N)=O)s2)c(O[C@H]2CCNC2)c1 | 3.26 µM (active)
13 | CNC(=O)c1cc(Oc2ccc(NC(=O)c3cccc(C(F)(F)F)c3)cc2)ccn1 | 11.6 µM (active)
14 | CC1=CC(=O)CC2C1(O)CCC(C)C21CC(c2ccoc2)OC1=O (stereo not given) | inactive
15 | COC(=O)CCC(=O)OC[C@]1(C)CCC[C@@]2(C)C3CC[C@]4(C)C=CC3(CCC12)C4 (stereo not given in full) | inactive
16 | CC(C)(N)c1ccc(-c2nc3ccccc3nc2-c2ccccc2)cc1 | 14.8 µM (active)
17 | CCCCCC[C@@H](CCC)C(=O)O | inactive
18 | Nc1nc2c(ncn2[C@@H]2O[C@H](CO)[C@@H](O)[C@H]2O)c(=O)[nH]1 | inactive
19 | N#Cc1c(O)c2c(-c3ccc(-c4ccccc4O)cc3)csc2[nH]c1=O | inactive
20 | O=S(=O)(NCCNC/C=C/c1ccc(Br)cc1)c1cccc2cnccc12 | 9.2 µM (active) and 11.8 µM (active)

Row | Compound | Potency
21 | Cn1cnc2c1c(=O)[nH]c(=O)n2C | inactive
22 | O=C(Nc1cccnn1)N1CCC(=Cc2cccc(Oc3ccc(C(F)(F)F)cn3)c2)CC1 | 10.3 µM (active) and 6.61 µM (active)
23 | CC[C@H](C)[C@H](NC(=O)[C@H]([C@@H](C)CC)N(C)C(C)=O)C(=O)N[C@H](C(=O)N[C@@H](CC(C)C)C(=O)[C@@]1(C)CO1)[C@@H](C)O | 0.0073 µM (active)
24 | NCCc1cnc[nH]1 | inactive
25 | c1ccc2[nH]ccc2c1 | inactive
26 | COc1cc(/C=C/C(=O)OC2[C@H](O)CC(O)(C(=O)O)C[C@H]2O)ccc1O (stereo not given in full) | inactive
27 | C=C(COC(=O)C(C)C)C1Oc2cc(C(C)=O)ccc2C1OC(=O)C(C)C (stereo not given) | inactive
28 | C/C=C(\C)C(=O)OC1C[C@@]2(COC(C)=O)O[C@H]2/C=C\[C@@]2(C)O[C@@H]2[C@H]2OC(=O)C(COC(C)=O)=C12 (stereo not given in full) | 4.47 µM (active)
29 | C[C@@H]1C[C@H](O)/C=C/[C@H](O)[C@@H](O)CC(=O)O1 | inactive
30 | CN(C/C=C/c1ccccc1)Cc1cccc2ccccc12 | inactive
31 | C[C@H]1CNCCCN1S(=O)(=O)c1cccc2cncc(F)c12 | inactive
32 | Cc1c(NC(=O)c2cccnc2)c(=O)n(-c2ccccc2)n1C | inactive
33 | C/C(=C(\CCO)SS/C(CCO)=C(\C)N(C=O)Cc1cnc(C)nc1N)N(C=O)Cc1cnc(C)nc1N | inactive
34 | Cc1c(C)n(Cc2ccc(-c3ccccc3C(=O)O)cc2)c2ccc(C(=O)N[C@@H](C)c3ccc([N+](=O)[O-])cc3)cc12 | 20.9 µM (active)
35 | CC(C)OP(=O)(CP(=O)(OC(C)C)OC(C)C)OC(C)C | inactive
36 | O=C(NCN1CCOCC1)c1cnccn1 | inactive
37 | O=C1N=C(O)CN1/N=C/c1ccc(-c2ccc([N+](=O)[O-])cc2)o1 | inactive
38 | CCOC(=O)Nc1nc2ccccc2[nH]1 | 10.3 µM (active)
39 | C[C@@H]1CN(Cc2ccc(F)cc2)[C@@H](C)CN1C(=O)c1cc2c(C(=O)C(=O)N(C)C)cn(C)c2cc1Cl | 16.4 µM (active)
40 | CCC(=O)NS(=O)(=O)c1ccc(-c2c(-c3ccccc3)noc2C)cc1 | 8.2 µM (active)
